The values that follow come from the supplement of paper PMC5940239.

SMILES strings stand for the structures. Values without a mark were called inactive.

For this experiment, the system named is Madurella mycetomatis MM55. Kind of experiment: percent growth relative to solvent control; higher = less inhibition, active = 20 or less. Particulars: 100 µM; 7 days.

Regarding `Nc1ncc(-c2ccc(C(F)(F)F)nc2)cc1-c1ccc(C(F)(F)F)nc1`, the percent growth was 94.5%. For `COc1ccc(Nc2ccccc2NC(=O)c2ccc(O)nc2)cc1` the value was 85.8%; for `CCc1ccc(C(NCc2nc(N)nc(N(C)C)n2)C(C)C)cc1` (centres undefined), 49.1%. For `CCC(C)NC(=O)c1ccc(NC(=O)C2(c3ccccc3)CCCC2)cc1` (centres undefined), the percent growth was 96.7%. The value for `Cc1cc(C(=O)Nc2cnn(Cc3ccc(Cl)cc3Cl)c2)no1` was 121%; that for `CS(=O)(=O)N1CCC(Cn2nc(Cc3cccc4ccccc34)c3c(N)ncnc32)CC1` was 92.8%.

In the case of `NCC(=O)N1CCn2c(nc(-c3ccccc3)c2Nc2ccc3c(c2)OCO3)C1`, the percent growth is 157%.

Turning to `CC(C)(C)OC(=O)N1CCC(Cn2nc(-c3cnc4ccccc4c3)c3c(N)ncnc32)CC1`, the percent growth was 99.2%. With `CC(C)(C)C(=O)N(CCCCCCN1C[C@H](O)[C@@H](O)[C@H](O)[C@H]1CO)C1CCCCCC1`, the percent growth was 86.6%.

As to `Cc1ccc(S(=O)(=O)n2cc(-c3ccnc(N)c3)c3cc(Br)cnc32)cc1`, the percent growth was 25.4%.

Consider `CCCCS(=O)(=O)Nc1ccc2cnn(C)c2c1`, for which the percent growth was 106%. With `CCC(NC(=O)c1ccccc1NC(=O)c1ccc(C)cc1)C(=O)OC` (centres undefined), the percent growth was 98.3%. The value for `CCC(=O)Nc1ccccc1C(=O)Nc1ccccn1` was 62.5%; that for `COc1ccc(Cn2cnc3c(-c4ccco4)nc(Cl)nc32)cc1` was 82.7%; that for `COc1cccc(CC(=O)N2CCC(n3c(C)nc4ccc(F)cc43)CC2)c1` was 118%. For `O=C1[C@@H](Oc2ccccc2)[C@@H](c2ccc(Cl)cc2)N1CCn1cnc2c(NCc3ccccc3)ncnc21` the value was 98.5%. For `COc1ccc(-c2nc(-c3cccc(NC(=O)Cc4ccc(F)cc4)c3)no2)cc1OC` the value was 95%; for `Cc1cc(C)n2nc(C(=O)Nc3cc(C(F)(F)F)ccc3N3CCOCC3)nc2n1`, 162%; for `N#Cc1ccc(-c2ccc(OCC(N)=O)cc2)cc1`, 96.5%.

For `CCS(=O)(=O)N(Cc1ccco1)Cc1cc2ccc(C)cc2nc1O`, the percent growth was 85%. The value for `CC(C)C(Oc1cccc2ccccc12)C(=O)O` (centres undefined) was 118%; that for `CC1CCCN(C(=O)C(C)Nc2cc(Cl)ccc2N2CCOCC2)C1` (centres undefined) was 53.8%.

`COc1ccc2nc(C)cc(OCC(=O)Nc3ccccc3OC)c2c1`: the percent growth is 72.5%. `CS(=O)(=O)c1ccc(C(=O)N(CC2CCCO2)c2nc3ccccc3s2)cc1[N+](=O)[O-]` (centres undefined): the percent growth was 110%. Take `COC(=O)c1cccc2oc(-c3cccc(OC)c3NC(=O)c3cc(-c4ccccc4)on3)nc12`: the percent growth is 123%. The value for `CCn1ncc2c(NC3CCOCC3)c(CNC(=O)c3ccnn3C)c(C)nc21` was 142%. For `CCc1ccc([C@@H]2C[C@H](C(F)(F)F)n3ncc(C(=O)NCc4ccc(OC)cc4)c3N2)cc1` the value was 60.8%. Take `Nc1ncnc2c1c(Cc1cccc3ccccc13)nn2CC1CCNCC1`: the percent growth is 132%. For the compound `O=C(NC1CC1)c1ccc(CSCc2ccccc2Cl)o1`, the percent growth was 41.5%. The value for `CC(=O)NCC1CN(c2ccc(-c3ccc(CNCc4cn[nH]n4)cc3)c(F)c2)C(=O)O1` (centres undefined) was 125%; that for `Cc1ccc2cc(C3NC(=O)c4ccccc4N3)c(Cl)nc2c1` (centres undefined) was 139%; that for `CC(Oc1cccc(Cl)c1)C(=O)Nc1ccc2oc(-c3ccncc3)nc2c1` (centres undefined) was 51.2%. `Nc1ncnc2c1c(-c1cnc3ccccc3c1)nn2CC1CCNCC1`: the percent growth was 93.3%.

In the case of `Cc1cc(C)cc(COc2ccc3c(C)c(CCC(=O)O)c(=O)oc3c2C)c1`, the percent growth was 84.8%.
